The values that follow come from PubChem BioAssay (NCATS).

The target in assay [1] is Rap guanine nucleotide exchange factor 4 (Homo sapiens) (UniProt Q8WZA2). The assay is described as follows: Confirmatory qHTS for agonist of cAMP-regulated guanine nucleotide exchange factor 4 (EPAC2) (AID 1645884).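 Also: nucleotide exchange releases bodipy-GDP from Rap1 and this lowers its fluorescence; % is scaled to controls: 0 for no effect and ±100 for the full control effect; nearly all actives have a fitted effect of over 65% in size.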 A general note: Quantitative high-throughput screening tests each substance at several concentrations.
Sequence of Rap guanine nucleotide exchange factor 4 (Homo sapiens) (Q8WZA2 whole entry, looked up): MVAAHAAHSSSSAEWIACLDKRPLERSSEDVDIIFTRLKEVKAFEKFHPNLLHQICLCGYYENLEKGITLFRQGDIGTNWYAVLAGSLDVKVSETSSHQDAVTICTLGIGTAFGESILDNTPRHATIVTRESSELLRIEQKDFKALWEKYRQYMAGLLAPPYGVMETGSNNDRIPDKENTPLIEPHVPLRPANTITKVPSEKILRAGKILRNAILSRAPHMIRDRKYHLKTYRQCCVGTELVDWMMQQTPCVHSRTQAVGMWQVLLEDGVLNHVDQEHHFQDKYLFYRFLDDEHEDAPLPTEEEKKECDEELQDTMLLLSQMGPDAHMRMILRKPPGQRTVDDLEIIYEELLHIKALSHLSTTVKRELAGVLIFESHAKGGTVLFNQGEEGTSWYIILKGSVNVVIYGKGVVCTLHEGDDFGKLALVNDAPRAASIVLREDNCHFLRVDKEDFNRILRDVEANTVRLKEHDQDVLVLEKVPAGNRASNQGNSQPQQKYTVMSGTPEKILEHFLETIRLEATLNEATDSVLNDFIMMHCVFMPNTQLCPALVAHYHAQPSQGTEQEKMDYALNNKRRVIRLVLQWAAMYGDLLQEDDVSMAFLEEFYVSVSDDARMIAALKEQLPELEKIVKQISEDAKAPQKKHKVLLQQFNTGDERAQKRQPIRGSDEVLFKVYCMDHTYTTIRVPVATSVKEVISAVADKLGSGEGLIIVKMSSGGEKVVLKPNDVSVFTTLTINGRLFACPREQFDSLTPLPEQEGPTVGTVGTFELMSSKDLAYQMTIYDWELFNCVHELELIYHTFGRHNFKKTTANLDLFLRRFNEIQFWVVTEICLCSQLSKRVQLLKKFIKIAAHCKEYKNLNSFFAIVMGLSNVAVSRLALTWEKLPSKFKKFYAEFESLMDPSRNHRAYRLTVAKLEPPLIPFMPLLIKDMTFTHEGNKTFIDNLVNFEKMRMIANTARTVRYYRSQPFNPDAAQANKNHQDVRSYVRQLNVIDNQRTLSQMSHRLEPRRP
For assay [2] the target is unchanged. The assay is described as follows: Confirmatory qHTS for antagonist of cAMP-regulated guanine nucleotide exchange factor 4 (EPAC2) (AID 1645885). Also: % is scaled to controls: 0 for no effect and ±100 for the full control effect; nearly all actives have a fitted effect of over 25% in size.
In assay [3] the target is Rap guanine nucleotide exchange factor 3 (Homo sapiens) (UniProt O95398). The assay is described as follows: Counterscreen qHTS for antagonist of cAMP-regulated guanine nucleotide exchange factor 3 (EPAC1) (AID 1645888).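 Also: fluorescence loss as bound BODIPY-GDP is released from Rap1B; % of control where 0% means no effect.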 Summed up:
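Measured: fluorescence of BODIPY-GDP bound to Rap1B, which falls as exchange proceeds. Conditions include 50 uM competing GDP, 5 and 30 min reads, and a later cAMP challenge for antagonist detection.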
Background: Counterscreens check selectivity or assay interference.

Assay [4] deals with Catechol O-methyltransferase (Homo sapiens) (UniProt P21964). The assay is described as follows: Confirmatory Screen for Target Class Profiling of Small Molecule Inhibitors of Methyltransferases (AID 1745852). As to activity change, negative = inhibition: % is scaled to controls: 0 for no effect and ±100 for the full control effect. Conditions: MTase-Glo luminescence, SAH detection, recombinant enzyme; measured here: COMT max response; stronger effect = lower value.
Sequence of Catechol O-methyltransferase (Homo sapiens) (P21964 whole entry, looked up): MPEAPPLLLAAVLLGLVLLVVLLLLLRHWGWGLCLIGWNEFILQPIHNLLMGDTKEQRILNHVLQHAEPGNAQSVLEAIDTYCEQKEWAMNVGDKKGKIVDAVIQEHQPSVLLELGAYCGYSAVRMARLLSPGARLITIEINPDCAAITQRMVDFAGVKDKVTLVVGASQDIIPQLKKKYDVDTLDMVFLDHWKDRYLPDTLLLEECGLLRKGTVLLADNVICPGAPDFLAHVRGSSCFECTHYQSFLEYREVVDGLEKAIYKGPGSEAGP
Assay [5] concerns the target Guanidinoacetate N-methyltransferase (Homo sapiens) (UniProt Q14353). The description is as above. Conditions: MTase-Glo luminescence, SAH detection, recombinant enzyme; activity change, negative = inhibition: at 85.7 µM (top of the series) unless noted.
Assay [6] concerns the target Nicotinamide N-methyltransferase (Homo sapiens) (UniProt P40261). The assay is described as above. Conditions: MTase-Glo luminescence, SAH detection, recombinant enzyme; measured here: NNMT max response; stronger effect = lower value.
For assay [7], the target named is Phenylethanolamine N-methyltransferase (Homo sapiens) (UniProt P11086). Described as above. Conditions: MTase-Glo luminescence, SAH detection, recombinant enzyme; measured here: PNMT max response; stronger effect = lower value.
Sequence of Phenylethanolamine N-methyltransferase (Homo sapiens) (P11086 whole entry, looked up): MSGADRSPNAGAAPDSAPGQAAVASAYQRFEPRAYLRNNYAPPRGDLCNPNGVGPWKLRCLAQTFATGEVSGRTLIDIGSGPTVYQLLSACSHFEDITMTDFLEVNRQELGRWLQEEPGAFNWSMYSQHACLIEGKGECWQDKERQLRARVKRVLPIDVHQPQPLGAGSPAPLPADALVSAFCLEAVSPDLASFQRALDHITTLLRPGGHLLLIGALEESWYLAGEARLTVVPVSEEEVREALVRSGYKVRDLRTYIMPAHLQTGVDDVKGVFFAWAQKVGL
Assay [8] in a line: Counterscreen for APE1 Inhibitors: Fluorescent Dye Displacement Validation Assay (AID 1707).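 Also: plate controls were ThO with dsDNA and no compound for no effect and ThO without dsDNA for full effect.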 The method, boiled down: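 Counterscreen flags promiscuous DNA binders: compounds displacing ThO from duplex DNA (abasic THF site, 50 nM) reduce 540 nm emission (480 nm excitation). ThO 250 nM final; Tris-HCl pH 7.5 with NaCl, MgCl2 and Tween-20.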
For assay [9], the target named is Endonuclease 4 (Escherichia coli (strain K12)) (UniProt P0A6C1). The assay is described as follows: Counterscreen for APE1 Inhibitors: qHTS Validation Assay for Inhibitors of Endonuclease IV (AID 1708). Also: % is scaled to controls: 0 for no effect and ±100 for the full control effect. Summed up:
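Measured as reaction progress, the fluorescence gain between first and third kinetic reads after adding 50 nM TAMRA/BHQ-2 THF duplex to 2 nM enzyme preincubated 15 min with compound; 2 mM MgCl2, pH 7.5.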

The nature of assay [10]: qHTS for differential inhibitors of proliferation of Plasmodium falciparum line 7G8 (AID 1815).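 Also: potency is read from the fitted curve at half-maximal effect; parasite growth measured after three days of incubation.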
Assay [11] can be described thus: qHTS for differential inhibitors of proliferation of Plasmodium falciparum line GB4 (AID 1816).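 Also: potency is read from the fitted curve at half-maximal effect; parasite growth measured after 72 h incubation.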 The following applies: Potency: Plasmodium falciparum GB4 proliferation inhibition.
Assay [12] is described as follows: qHTS for differential inhibitors of proliferation of Plasmodium falciparum line 3D7 (AID 1876). Also: potency is read from the fitted curve at half-maximal effect.
A short description of assay [13]: qHTS for differential inhibitors of proliferation of Plasmodium falciparum line D10 (AID 1877).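 Also: potency is read from the fitted curve at half-maximal effect; parasites grown with compound for 72 h before DNA staining.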
Assay [14] can be described thus: qHTS for differential inhibitors of proliferation of Plasmodium falciparum line Dd2 (AID 1882). Also: potency is read from the fitted curve at half-maximal effect; nearly all actives have a fitted effect of over 65% in size. Conditions: Potency: Plasmodium falciparum Dd2 proliferation inhibition. The method, boiled down:
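RBC culture, 0.3% parasitemia / 2.5% Hct final; cpd added by pin tool in DMSO; 72 h, 37 C, 5% CO2; lysis buffer + SYBR Green I, o/n RT dark; FI 485/535; norm. to artemisinin 0.29 uM and DMSO.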

The nature of assay [15]: qHTS for differential inhibitors of proliferation of Plasmodium falciparum line W2 (AID 1883).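 Also: potency is read from the fitted curve at half-maximal effect; parasites grown with compound for 72 h before lysis and staining.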 The following applies: Potency: Plasmodium falciparum W2 proliferation inhibition.
A short description of assay [16]: qHTS for differential inhibitors of proliferation of Plasmodium falciparum line HB3 (AID 1886).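 Also: potency is read from the fitted curve at half-maximal effect; parasites grown with compound for 72 h before SYBR Green readout.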 Conditions: Potency: Plasmodium falciparum HB3 proliferation inhibition.
For assay [17], the target named is ATP-dependent DNA helicase Q1 (Homo sapiens) (UniProt P46063). The assay is described as follows: qHTS Validation Assay for Inhibitors of RecQ-Like Dna Helicase 1 (RECQ1) (AID 2353).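 Also: plate controls were DMSO vehicle for no effect and enzyme-free control for full effect.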 Summed up: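 RECQ1T1 50 nM; forked duplex (20 bp + 30-nt ss tails) 200 nM, ATP 2 mM final; pH 8.0, 2 mM MgCl2, 2.5 ug/ml poly(dI-dC); 15 min compound preincubation; discontinuous kinetic read over 2 h at RT.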
Sequence of ATP-dependent DNA helicase Q1 (Homo sapiens) (P46063 whole entry, looked up): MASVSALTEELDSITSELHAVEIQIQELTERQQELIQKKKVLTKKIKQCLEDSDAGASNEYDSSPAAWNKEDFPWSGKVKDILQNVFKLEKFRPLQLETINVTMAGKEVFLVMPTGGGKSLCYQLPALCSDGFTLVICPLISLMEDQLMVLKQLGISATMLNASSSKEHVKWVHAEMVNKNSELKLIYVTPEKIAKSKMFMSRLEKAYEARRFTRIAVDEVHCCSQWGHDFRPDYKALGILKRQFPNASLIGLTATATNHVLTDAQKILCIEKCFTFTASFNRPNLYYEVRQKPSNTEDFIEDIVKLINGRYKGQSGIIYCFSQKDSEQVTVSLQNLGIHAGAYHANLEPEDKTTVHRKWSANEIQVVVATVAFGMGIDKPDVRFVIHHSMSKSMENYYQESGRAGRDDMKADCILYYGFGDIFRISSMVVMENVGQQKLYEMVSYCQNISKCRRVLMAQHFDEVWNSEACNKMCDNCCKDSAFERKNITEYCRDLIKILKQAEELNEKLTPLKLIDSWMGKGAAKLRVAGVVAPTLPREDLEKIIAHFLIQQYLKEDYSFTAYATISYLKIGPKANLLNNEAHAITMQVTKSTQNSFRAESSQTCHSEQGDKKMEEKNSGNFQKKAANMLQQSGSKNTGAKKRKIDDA

The nature of assay [18]: Validation screen for inhibitors of Lassa infection (AID 463096; calls by dose curve; also: potency is read from the fitted curve at half-maximal effect).
The nature of assay [19]: Quantitative high throughput screen for delayed death inhibitors of the malarial parasite plastid, 96 hour incubation (AID 488745). Also: potency is read from the fitted curve at half-maximal effect; nearly all actives have a fitted effect of over 70% in size. Summed up: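 Luciferase-expressing P. falciparum, infected RBCs 2% Hct/0.1% parasitemia (final); 96 h cpd exposure, 37 C, 5% CO2; RPMI 1640 + 0.5% Albumax, bicarbonate, gentamycin. Readout: luminescence loss = growth inhibition.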
The nature of assay [20]: Quantitative high throughput screen for delayed death inhibitors of the malarial parasite plastid, 48 hour incubation (AID 488752). Also: potency is read from the fitted curve at half-maximal effect; nearly all actives have a fitted effect of over 65% in size. Summed up: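 Luciferase-expressing P. falciparum in RBCs, 2% Hct, 0.1% parasitemia final; RPMI 1640 + 0.5% Albumax; 48 h, 37 C, 5% CO2; luminescence readout, signal drop = growth inhibition.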
In assay [21] the target is M-phase phosphoprotein 8 (Homo sapiens) (UniProt Q99549). The assay is described as follows: qHTS Validation Assay for Inhibitors for MPP8 Chromodomain Interactions with Methylated Histone Tails (AID 488949).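 Also: AlphaScreen signal from MPP8 chromodomain bound to biotinylated H3K9me3 peptide; top concentration of the series differs between compounds; % is scaled to controls: 0 for no effect and ±100 for the full control effect; nearly all actives have a fitted effect of over 55% in size.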 Summed up:
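Disruption of the preformed MPP8–trimethyl-H3K9 peptide complex (both 50 nM, 30 min, RT) is measured after 30 min compound exposure, using AlphaScreen proximity beads; aurintricarboxylic acid titration serves as plate control.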

The target in assay [22] is Thyrotropin receptor (Homo sapiens) (UniProt P16473). Nature of the assay: qHTS Assay for Antagonists of the Thyroid Stimulating Hormone Receptor (AID 488980). Also: 0% is about no effect. Summed up:
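Cells expressing human TSHR (HEK293) are dispensed in HBSS/HEPES containing 70 uM RO 20-1724, compound is added, then TSH at EC80 (4 nM final). Antibody in lysis buffer follows, 30 minutes at room temperature before HTRF detection.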

Assay [23] concerns the target Galactokinase (Homo sapiens) (UniProt P51570). The assay is described as follows: qHTS Validation Assay for Inhibitors of Human Galactokinase (GALK) (AID 493189). Also: 0% is about no effect. Summed up:
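Compounds were pin-transferred into ATP buffer, then GALK-galactose mix was added (final 5 nM enzyme, 100 uM galactose, 35 uM ATP). After 1 h at room temperature, remaining ATP was measured luminescently.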

Assay [24] is described as follows: Validation screen for small molecules that induce DNA re-replication in SW480 colon adenocarcinoma cells (AID 504364). Also: 0% is about no effect. Summed up: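 Read-out: total Hoechst intensity of nuclei by fluorescence scanning imager; hits raise the fraction of nuclei with elevated DNA content. Cells received compound for 48 hr at 37 C before a 40 min stain.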

Structures are written as SMILES. Results filed as inconclusive are left out. Activity calls are given as the source filed them. Unless noted, calls follow the shape of the dose curve; as a rule, active = well fitted curve in the direction sought with a large enough effect; inconclusive = small, poorly fitted or top-dose-only effect, or another doubt; inactive = no such curve, though single readings can be large; an effect the other way counts as inactive or inconclusive.

Sequence of Nicotinamide N-methyltransferase (Homo sapiens) (P40261 whole entry, looked up): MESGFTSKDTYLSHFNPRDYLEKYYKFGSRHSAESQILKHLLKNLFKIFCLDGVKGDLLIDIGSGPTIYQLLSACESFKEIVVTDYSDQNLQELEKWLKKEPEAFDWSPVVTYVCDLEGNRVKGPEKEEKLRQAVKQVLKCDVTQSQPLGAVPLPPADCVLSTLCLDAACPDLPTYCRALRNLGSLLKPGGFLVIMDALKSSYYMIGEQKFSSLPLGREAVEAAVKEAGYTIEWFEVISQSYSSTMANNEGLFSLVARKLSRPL
Sequence of Rap guanine nucleotide exchange factor 3 (Homo sapiens) (O95398 whole entry, looked up): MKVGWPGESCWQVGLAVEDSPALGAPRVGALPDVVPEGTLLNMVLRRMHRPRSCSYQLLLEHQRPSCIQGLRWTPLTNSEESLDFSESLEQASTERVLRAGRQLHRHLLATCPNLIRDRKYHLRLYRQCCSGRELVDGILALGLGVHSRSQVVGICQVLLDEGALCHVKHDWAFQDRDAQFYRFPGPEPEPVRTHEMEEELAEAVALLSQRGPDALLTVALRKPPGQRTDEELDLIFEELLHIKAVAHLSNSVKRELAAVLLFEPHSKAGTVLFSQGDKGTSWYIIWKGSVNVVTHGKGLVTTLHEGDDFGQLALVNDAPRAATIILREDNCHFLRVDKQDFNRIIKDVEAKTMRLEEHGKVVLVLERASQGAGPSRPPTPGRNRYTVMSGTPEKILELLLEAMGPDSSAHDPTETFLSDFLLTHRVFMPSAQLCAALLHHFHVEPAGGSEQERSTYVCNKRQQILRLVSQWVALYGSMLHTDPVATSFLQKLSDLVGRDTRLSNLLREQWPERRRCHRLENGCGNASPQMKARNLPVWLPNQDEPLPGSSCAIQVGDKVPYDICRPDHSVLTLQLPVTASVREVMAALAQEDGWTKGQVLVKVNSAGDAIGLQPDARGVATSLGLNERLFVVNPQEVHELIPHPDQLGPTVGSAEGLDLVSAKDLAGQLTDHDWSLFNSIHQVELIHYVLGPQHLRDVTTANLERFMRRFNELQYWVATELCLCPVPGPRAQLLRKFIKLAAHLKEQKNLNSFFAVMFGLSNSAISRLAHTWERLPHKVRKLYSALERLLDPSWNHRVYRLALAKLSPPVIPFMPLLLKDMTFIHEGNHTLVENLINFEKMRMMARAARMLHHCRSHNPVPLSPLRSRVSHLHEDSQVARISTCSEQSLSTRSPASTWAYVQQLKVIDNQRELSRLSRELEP
Sequence of M-phase phosphoprotein 8 (Homo sapiens) (Q99549 whole entry, looked up): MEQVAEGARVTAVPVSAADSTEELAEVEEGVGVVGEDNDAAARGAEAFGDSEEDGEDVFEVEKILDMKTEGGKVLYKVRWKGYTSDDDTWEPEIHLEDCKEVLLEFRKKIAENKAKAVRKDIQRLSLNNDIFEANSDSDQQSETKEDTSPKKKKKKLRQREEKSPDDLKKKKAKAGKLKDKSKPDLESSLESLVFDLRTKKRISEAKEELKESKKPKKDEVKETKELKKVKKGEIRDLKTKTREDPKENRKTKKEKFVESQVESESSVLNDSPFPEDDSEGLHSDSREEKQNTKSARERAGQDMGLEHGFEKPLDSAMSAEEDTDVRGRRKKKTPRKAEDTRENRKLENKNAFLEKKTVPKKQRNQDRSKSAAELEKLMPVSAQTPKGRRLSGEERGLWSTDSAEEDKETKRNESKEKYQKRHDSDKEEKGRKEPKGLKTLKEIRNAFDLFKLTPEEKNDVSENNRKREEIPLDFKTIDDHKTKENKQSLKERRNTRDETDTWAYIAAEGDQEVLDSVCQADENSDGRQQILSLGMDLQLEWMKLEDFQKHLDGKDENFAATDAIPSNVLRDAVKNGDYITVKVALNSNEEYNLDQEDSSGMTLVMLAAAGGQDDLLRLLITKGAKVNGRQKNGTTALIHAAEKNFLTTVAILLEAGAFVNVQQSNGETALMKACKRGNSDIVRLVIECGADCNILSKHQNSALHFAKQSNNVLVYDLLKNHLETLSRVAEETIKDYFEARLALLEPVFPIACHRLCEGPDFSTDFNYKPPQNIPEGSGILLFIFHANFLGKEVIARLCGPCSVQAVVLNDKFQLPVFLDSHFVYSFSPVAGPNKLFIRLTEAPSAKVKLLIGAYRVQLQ
Sequence of Galactokinase (Homo sapiens) (P51570 whole entry, looked up): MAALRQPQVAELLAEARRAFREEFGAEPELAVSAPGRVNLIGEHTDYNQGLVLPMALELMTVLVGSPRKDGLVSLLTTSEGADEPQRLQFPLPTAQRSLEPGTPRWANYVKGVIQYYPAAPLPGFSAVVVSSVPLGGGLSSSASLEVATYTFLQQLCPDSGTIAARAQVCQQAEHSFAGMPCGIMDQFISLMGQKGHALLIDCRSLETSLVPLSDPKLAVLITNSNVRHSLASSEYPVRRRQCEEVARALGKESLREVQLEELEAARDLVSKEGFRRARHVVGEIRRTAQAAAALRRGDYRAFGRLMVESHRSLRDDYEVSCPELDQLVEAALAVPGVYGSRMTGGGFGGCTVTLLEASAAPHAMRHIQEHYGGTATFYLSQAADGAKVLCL

With `FC(F)(F)c1cccc(C2NCc3ccccc3-n3cccc32)c1` (centres undefined), the activation in assay [1] is 12.8% [at 17.1 µM, percent relative to cAMP agonist control] (inactive). Also, the activity change, negative = inhibition was 2.28% [at 12.7 µM] (inactive) in [2] and -3.38% [at 30.8 µM] (inactive) in assay [3].

`CN(CCc1ccccn1)C[C@H]1CN2CC[C@H]1C[C@@H]2CNC(=O)Nc1ccsc1`: the activity in assay [4] was -2.73%; in assay [6] it was 0.703%; in assay [7], -0.547%. For the same compound, the activity change, negative = inhibition in assay [5] is 6.86%.

As for `C/C=C(/C)C(=O)O[C@H]1C(C)=C2C([C@@H]1OC(=O)CCCCCCC)[C@@](C)(OC(C)=O)C[C@@H](OC(=O)CCC)[C@@]1(O)[C@H]2OC(=O)[C@@]1(C)O` (some centres undefined), the outcome in [8], in [17], in assay [22], in assay [23] and in assay [24] was “inactive” each time. Also, the Potency result in assay [9] and in assay [21] was “inactive” each time. In addition, the Potency in [10] is 4.47 µM (active); in [11] it was 3.16 µM (active); in [12] it was 4.47 µM (active); in assay [13] it was 10 µM (active); in assay [14], 8.91 µM (active); in [15], 3.55 µM (active). Moreover, the Potency was 10 µM (active) in [16], 3.16 µM (active) in assay [18], 4.15 µM (active) in [19] and 2.94 µM (active) in assay [20].
